Source: PubChem
A549 viability = kills or reduces viability of A549 cells in Nrf2 counter-screen; A549 ARE-Fluc cells, CellTiter-Fluor viability, 18-24 h; Potency, µM (doses to about 46 µM), hits mostly inhibitors; 390,000 compounds, 0.16% hits; AID 504648
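A549 ARE_Fluc cells in 5% FBS OPTI-MEM were exposed to compounds in concentration-response for 18-24 h at 37 deg C. Viability was read by CellTiter-Fluor fluorescence (Ex 405/Em 525) after 30 min, before the luciferase read.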
12-LOX inh = ALOX12 (human) lipoxygenase inhibition; Potency, µM (doses to about 108 µM), most hits filed as inhibitors; P18054; AID 1671190; 580,000 compounds, 1.1% hits; purified 12hLO, xylenol orange hydroperoxide absorbance
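Hydroperoxide product was detected by ferrous iron/xylenol orange as the 573 to 405 nm absorbance ratio. Arachidonic acid at 40 uM (final) was turned over for 30 min at room temperature by 150 nM human 12hLO, pH 7.0 Hepes buffer, after 15 min compound preincubation.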
ERG Ets-DNA blk = blocks human ERG Ets domain binding to DNA | P11308 | fluorescence polarization, His-ERG Ets domain / labelled DNA | Potency, µM (titrated, usually from 76.9 µM), usual class: inhibitors | 370,000 compounds, 0.028% hits | AID 624246; active = well fitted inhibition curve with a large enough effect in the polarisation, with a control signal flat; inconclusive = small, poorly fitted or top-dose-only effect, or effect the other way, or a change in a side signal; inactive = no such curve, though single readings can be large or run the other way; the % refers to the polarisation;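 note: polarization taken with two DNA probes labelled with fluorescein and Texas red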
Target sequence (P11308 whole entry, looked up, the tested form may be a part): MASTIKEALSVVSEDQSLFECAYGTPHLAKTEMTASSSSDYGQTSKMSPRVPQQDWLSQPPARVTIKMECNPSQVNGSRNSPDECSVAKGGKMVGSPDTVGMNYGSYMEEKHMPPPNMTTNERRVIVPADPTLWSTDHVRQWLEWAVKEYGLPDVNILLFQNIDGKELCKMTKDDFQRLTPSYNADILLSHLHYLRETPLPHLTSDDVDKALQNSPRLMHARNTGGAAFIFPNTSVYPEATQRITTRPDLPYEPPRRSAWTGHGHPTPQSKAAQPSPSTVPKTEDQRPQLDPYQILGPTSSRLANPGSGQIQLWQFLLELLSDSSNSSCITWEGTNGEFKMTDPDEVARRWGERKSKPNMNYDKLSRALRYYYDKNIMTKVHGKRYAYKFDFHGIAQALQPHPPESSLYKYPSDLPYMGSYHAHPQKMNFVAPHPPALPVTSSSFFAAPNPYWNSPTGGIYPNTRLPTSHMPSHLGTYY
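His-tagged ERG Ets domain (1 uM in the protein solution; 300mM KCl, 50mM Tris-HCl, 1mM EDTA, 1mM DTT, pH 7.5) received compound, then a probe mix of 5 nM fluorescein-DNA and 100nM Texas-615-DNA. Fluorescence polarization was read for both dyes.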
Nrf2 ARE act = activators of Nrf2 (ARE) signaling; AREc32 ARE-luciferase reporter (MCF7-derived line), luminescence, 24 h; Potency, µM (series often up to 46.1 µM), hits mostly activators; 410,000 compounds, 0.31% hits; note: nearly all actives have a fitted effect of over 65% in size
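Quantitative high-throughput format: AREc32 reporter cells, 1000 per well, received compound by pin transfer and were incubated 24 hr at 37 deg C, 5% CO2, before Steady-Glo luminescence detection.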
Nrf2 block = Nrf2 pathway inhibition. A549 ARE-Fluc reporter, luciferase luminescence, 18-24 h. Potency, µM (top dose mostly 46 µM), usual class: inhibitors. 360,000 compounds, 2.1% hits. AID 504444; note: nearly all actives have a fitted effect of over 60% in size
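Nrf2 function is reported as luminescence of an ARE-controlled luciferase in A549 cells. Compounds were tested at several concentrations, and a CellTiter-Fluor read on the same wells flagged cytotoxicity.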
LDHA inh = inhibitors of human lactate dehydrogenase A; AID 1347041; purified LDHA, NADH/diaphorase-resazurin fluorescence; stronger effect = lower value; 480,000 compounds, 0.15% hits; activity change, % (values are at about 110 or 230 µM); P00338; in the data active = activity change below about -30%; inconclusive = mostly about -25% to -30%
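Resorufin fluorescence (ex540/em590), read at 0 and 20 min after diaphorase/resazurin addition, reports the NADH left after a 5 min room-temperature reaction of 2 nM human LDH5 with 0.06 mM NADH and 0.2 mM pyruvate.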
Numbers stand for hits; n = inactive; u = inconclusive; x = not tested or not shown; [ ] = dose if it differs, or a comment. Rows were chosen to be rich in hits. Some 2.7% of all compounds tested hit in one or more screens of this group. Unless noted, calls come from the whole dose curve; as a rule, active = well fitted curve in the direction sought with a large enough effect; inconclusive = small, poorly fitted or top-dose-only effect, or another doubt; inactive = no such curve, though single readings can be large; an effect the other way counts as inactive or inconclusive.

SMILES	A549 viability	12-LOX inh	ERG Ets-DNA blk	Nrf2 ARE act	Nrf2 block	LDHA inh
Cc1cc(C)c2nc(N3C(=O)C(O)=C(C(=O)c4ccco4)C3c3ccc(O)cc3)sc2c1 (stereo not drawn)	u	25µM	n	n	n	n
Cc1ccc(N=C2NC(=O)/C(=C/c3cn(C)c4ccccc34)S2)cc1C	n	n	n	n	23.1µM	n
CC(C)=CCC/C(C)=C/CNC(=O)C[C@H]1C[C@H](C(=O)N(C(C)C)C(C)C)[C@@]2(C)c3[nH]c4cc(-c5ccco5)ccc4c3CCN2C1=O	u	u	n	n	23µM	n
O=C1CN(C(=O)c2cc(-c3ccccn3)nc3cc(F)ccc23)CCN1	x	n	x	x	x	n
COc1ccc(Cc2nc(-c3ccc(-n4cccc4)cc3)no2)cc1OC	n	n	n	n	16.4µM	n
COc1ccc(N2CCN(c3cc(C4CC(N)C4)nc(N)n3)CC2(C)C)cc1 (stereo not drawn)	x	n	x	x	x	x
CC(=O)Nc1cccc(C(=O)/C=C/c2ccc(C)cc2)c1	n	n	n	n	n	n
CN(c1ccccc1)S(=O)(=O)c1cccc(NC(=O)CSc2nnc(N)s2)c1	n	n	n	n	u	n
CCNC(=O)c1ccc(-n2c(-c3ccccc3)cc3c2CCCCC3)cc1	u	n	n	u	u	n
Cc1ccc(-c2ccc(C(=O)O)s2)cc1	x	u	x	x	x	n
CC1CCC(NC(=O)c2cc(-c3ccccc3)nc3ccccc23)CC1 (stereo not drawn)	x	0.79µM	x	x	x	n
COc1ccc(CNC(=O)NCCc2c[nH]c3ccccc23)cc1	n	n	n	n	n	n
Cc1ccc(C(=O)Nc2ccc(CN3CCN(C)CC3)c(C(F)(F)F)c2)cc1C#Cc1cnc2cccnn12	x	0.344µM	x	x	x	x
Cc1cccc(-n2c(SCC(=O)N3CC(=O)Nc4ccccc43)nc3ccccc3c2=O)c1C	n	u	n	n	23µM	n
C/C(=C1/SC(=S)N(CCC(=O)O)C1=O)c1ccc(O)cc1	n	39.8µM	u	n	n	n
Cc1nn(Cc2ccccc2)c(Cl)c1/C=N/NC(=O)c1cccnc1	u	n	n	n	u	n
O/N=C/c1ccccc1OCc1ccccc1	x	n	x	x	x	n
O=C(CSc1ccc2c(c1)OCCO2)NC(c1ccccc1)c1cccs1 (stereo not drawn)	x	u	x	x	x	n
Cc1oc(-c2cc(F)ccc2F)nc1CN1CCC(C(=O)N2CCOCC2)CC1	n	n	n	n	n	n
Cc1nn(-c2ccc(C(F)(F)F)cc2)c(C)c1[C@@H]1C=C[C@@H](NC(=O)Nc2cccc(C#N)c2)C1	x	n	x	x	x	x
COc1cc(NC(=O)N2c3ccccc3Sc3ccccc32)c(C(=O)O)cc1OC	n	20µM	n	n	n	n
CCC(Oc1ccccc1)C(=O)Nc1cc(C)on1 (stereo not drawn)	n	n	n	n	n	n
CCn1c(SCC(=O)Nc2cccc(C(C)=O)c2)nnc1-c1cc2ccccc2o1	x	n	x	x	x	n
CCCCCC(=O)N/N=C/c1cccc(Cl)c1	x	u	x	x	x	n
CCN(CC)C(=O)Oc1ccc2c(c1)O/C(=C\c1ccco1)C2=O	n	u	n	n	u	n
SMILES	A549 viability	12-LOX inh	ERG Ets-DNA blk	Nrf2 ARE act	Nrf2 block	LDHA inh
COc1cccc(C2c3c(ncn(-c4ccccc4OC)c3=N)Oc3ccc4ccccc4c32)c1 (stereo not drawn)	u	x	x	x	n	n
COC(=O)c1ccccc1NC(=O)Cn1c(=O)cc(C)c2c(C)nn(C)c21	n	n	n	n	n	n
O=C1C(c2ccccc2)=S=C2C=Cc3ccccc3N12	x	22.4µM	x	x	x	n
COc1ccccc1OCC(=O)Sc1ccc(Cl)cc1	x	u	x	x	x	n
CCC(NC(=O)c1cc(COc2cncc(Cl)c2)on1)c1ccncc1 (stereo not drawn)	n	n	n	n	u	n
O=C(c1ccc(Cn2c(=O)[nH]c3ccsc3c2=O)cc1)N1CCN(c2ccccc2)CC1	n	n	n	n	u	n
Cc1ccc(-c2cc(C(=O)N3CCN(c4ccc(F)cc4)CC3)c3ccccc3n2)o1	n	14µM	n	n	n	n
O=c1ccc(-c2cc(-c3cccc4cn[nH]c34)cn3cncc23)c[nH]1	x	31.6µM	x	x	x	x
C/C=C/C=C/C(=O)Nc1ccccc1SC	x	n	x	x	x	n
S=C1NC2(CCCCCCCCCCC2)NN1c1ccc(Cl)cc1	x	u	x	x	x	n
Cc1ccc(-n2c(C3CCN(C(=O)COc4ccc(F)cc4)CC3)n[nH]c2=O)cc1	x	44.7µM	x	x	x	x
O=C(Nc1ccc(Br)cc1F)c1ccc2nc(N3CCOCC3)sc2c1	x	n	x	x	x	n
CCOC(=O)c1cc(-c2ccc(OC)cc2)nc2c1c(C)nn2CCC(N)=S	n	40µM	n	n	u	n
COc1ccc(OC(C)c2nnc(N)s2)cc1 (stereo not drawn)	n	n	n	n	n	n
CC(=O)C1=C(C)NC(SCC(=O)c2cc(Cl)ccc2Cl)=C(C#N)C1c1ccco1 (stereo not drawn)	u	u	n	n	7.3µM	n
CCCC(=O)NC(=S)Nc1ccc(N2CCN(C(=O)c3cccs3)CC2)cc1	n	n	n	n	15µM	n
Cn1cccc1CN1CCC[C@]2(N[C@H](c3ccccc3)[C@@H]3C(=O)N(Cc4ccccc4)C(=O)[C@@H]32)C1=O	x	10µM	x	n	x	n
Cc1ccc2c(c1)c1c3n2CC(=C2C(=O)OC(C)(C)OC2=O)NC3CCC1 (stereo not drawn)	n	11µM	x	n	u	n
C/C(=N\NC(=O)COc1ccccc1[N+](=O)[O-])c1cccs1	n	n	n	8.91µM	u	n
CCOc1ccc(-c2nc(CNC(=O)Nc3ccccc3Cl)c(C)o2)cc1	x	u	x	x	x	n
COc1ccc(OCc2ccc(-c3nc(C#N)c(NCc4ccccc4)o3)o2)cc1	u	n	n	n	u	n
CC1(C)Cc2c(ccc3ccccc23)/C(=C/C#N)N1	n	40µM	x	n	u	n
COc1ccc(NS(=O)(=O)c2ccc3oc(SC(C)C(N)=O)nc3c2)cc1 (stereo not drawn)	n	x	n	n	23µM	n
Cc1ccc(OCCCC(=O)Nc2ccc(Cl)c(S(=O)(=O)N3CCOCC3)c2)cc1	n	n	n	n	u	n
COc1ccc(Cn2c(=O)[nH]c3cc(C(=O)N4CCN(Cc5ccccc5)CC4)ccc3c2=O)cc1	n	n	n	n	23µM	n
Cc1cc(NS(=O)(=O)c2ccc(NC(=S)NC(=O)c3ccc(Cl)cc3Cl)cc2)no1	n	32µM	n	n	x	n
